Results taken from the supplement of paper PMC10646978.
± gives the standard deviation.

system: RAW-Dual (murine macrophage reporter line); assay: IRF reporter (Lucia luciferase) activity fold change vs agonist alone; higher = enhanced IRF activity; conditions: modulator concentration 10 µM; agonist: MPLA […]
Procedure, shortened: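 Overnight stimulation with a PRR agonist followed pre-incubation for 1 hour at 37 °C with compound at 10 μM final. This was done in RAW-Dual murine macrophage reporter cells seeded at 50 000 per well in 384-well plates. NF-κB (SEAP, QUANTI-Blue absorbance at 620 nm) and IRF (Lucia luciferase, QUANTI-Luc luminescence) were read from the supernatant. Each reporter's fold change relative to the mean agonist-only control on the same plate was averaged over replicate plates.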

SMILES | IRF reporter
CC(C)C(C(=O)Nc1ccc(F)cc1)N1C(=O)c2ccccc2C1=O (stereo unspecified) | 0.943 ± 0.058
CCOC(=O)N1CCN(C(=O)CSc2nnc(-c3cccc(Cl)c3)o2)CC1 | 1.04 ± 0.11
O=C(CCC(=O)NN=Cc1ccc(O)cc1)NN=Cc1ccc(O)cc1 | 0.787 ± 0.085
COC(=O)C1=CN(C2CC2)C=C(C(=O)OC)C1c1ccccc1Cl | 1.06 ± 0.17
O=C1NC(=O)[C@@H](c2cn3c4c(cccc24)CCC3)[C@@H]1c1c[nH]c2ccccc12 | 0.948 ± 0.27
CC1=NN(c2ccc(S(N)(=O)=O)cc2)C(=O)C1=Cc1ccc(N(C)C)cc1 | 0.892 ± 0.06
COc1ccc(N(CC(=O)Nc2ccccc2C(F)(F)F)S(C)(=O)=O)cc1 | 0.962 ± 0.13
COC(CNC(=O)CSc1ccc(F)cc1)c1ccc(C)s1 (stereo unspecified) | 1.11 ± 0.1
CCOC(=O)C1=C(C)NC2=C(C(=O)CC(C)(C)C2)C1c1ccccc1Br (stereo unspecified) | 0.975 ± 0.2
CC(C=CC1=C(C)CCCC1(C)C)=CC=CC(C)=CC(=O)O | 0.904 ± 0.19
COc1ccc2c(Cl)c(C(=O)N3CCc4ccccc4C3)sc2c1 | 1.48 ± 0.13
O=C(Oc1ccc(O)c(CO)c1)c1ccccc1 | 0.769 ± 0.16
O=c1ccc2cc(O)c(O)cc2o1 | 1.2 ± 0.12

system: RAW-Dual (murine macrophage reporter line); assay: viability score (confluency relative to resting cells, overnight) (fraction); higher = more viable, active = viable (0.7 or more); conditions: modulator concentration 10 µM
Procedure, shortened: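 In 384-well plates, RAW-Dual macrophages received compound at a final 10 μM overnight. Two confluency masks were then made with IncuCyte software from IncuCyte images of all imaged wells. The viability score is defined as confluency relative to resting cells. Passing the cutoff required both masks to lie above 70% of resting cells.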

SMILES | viability score
O=[N+]([O-])c1cc2c(cc1C=Nc1ccc(O)cc1)OCO2 | 1 (active)
CCNC(=O)CCC/C=C\C[C@@H]1[C@@H](/C=C/C(O)CCc2ccccc2)[C@@H](O)C[C@@H]1O (stereo partly specified) | 1.01 (active)
CCCS(=O)c1ccc2nc(NC(=O)OC)[nH]c2c1 (stereo unspecified) | 0.998 (active)
C#CCN[C@@H]1CCc2ccccc21 [Prestw-1734] | 0.996 (active)
CCOC(=O)c1ccccc1NC(=O)CN(c1cc(Cl)ccc1OC)S(C)(=O)=O | 1.01 (active)
Cc1ccccc1C(=O)Nc1nc(C(C)(C)C)cs1 | 1 (active)
CC(Cc1ccc(O)c(O)c1)(NN)C(=O)O (stereo unspecified) | 1 (active)
O=C(NN=Cc1ccc([N+](=O)[O-])o1)c1ccc(O)cc1 | 0.938 (active)
O=C(CC12CC3CC(CC(C3)C1)C2)N1CCCCC1 | 0.911 (active)
COC(=O)C1=CN(CC2CCCO2)C=C(C(=O)OC)C1c1ccccc1Br (stereo unspecified) | 0.726 (active)
CCN(CC)C(=S)SSC(=S)N(CC)CC | 0.461 (inactive)
O=C(c1cc2cc(F)ccc2s1)N1CCc2ncncc2C1 | 1.01 (active)
Cc1ccc(-n2ncnc2-c2ccccc2C)cc1Cl | 0.996 (active)
COc1ccc(N(CC(=O)NCCSCc2ccccc2)S(C)(=O)=O)cc1Cl | 1.01 (active)
COc1ccc(CNc2nc(N3CCC[C@H]3CO)ncc2C(=O)NCc2ncccn2)cc1Cl | 1 (active)
O=C(Cc1ccccc1)NC(NC(=S)Nc1ccc(O)cc1)C(Cl)(Cl)Cl (stereo unspecified) | 1.02 (active)
CC(C)Oc1ccc(C(=O)NC2CCN(c3ncnc4c3CCCC4)CC2)cn1 | 0.997 (active)

SMILES | viability score
COc1ccc(S(=O)(=O)NCc2ccnc(N3CCOCC3)n2)cc1Cl | 1 (active)
CC(=O)OC(OC(C)=O)c1ccc([N+](=O)[O-])cc1 | 1 (active)
CC(=O)C1=C(C)OC2(O)c3ccccc3C(=O)C12O (stereo unspecified) | 0.945 (active)
COc1ccc(NC(=O)CN(c2ccc(F)cc2)S(C)(=O)=O)c(OC)c1 | 0.999 (active)
O=C(CCCN1C(=O)c2cccc3cccc(c23)C1=O)NCCO | 0.995 (active)
CCc1ccc2oc(-c3ccc(NC(=O)c4ccc(C)c([N+](=O)[O-])c4)cc3)nc2c1 | 1.01 (active)
COc1cccc2c1C(=O)c1c(O)c3c(c(O)c1C2=O)C[C@@](O)(C(=O)CO)C[C@@H]3O[C@H]1C[C@H](N)[C@@H](O)[C@H](C)O1.Cl | 0.105 (inactive)
CC(NCCC(c1ccccc1)c1ccccc1)c1ccccc1.Cl (stereo unspecified) | 0.204 (inactive)
CC(=O)Nc1nc(C2CC2)cc(-c2ccco2)c1C#N | 1 (active)
Cc1ccc(N2C(=O)C(Cl)=C(Nc3cccc(C)c3C)C2=O)cc1Cl | 0.995 (active)
CC(C)C(C(=O)Nc1ccc(F)cc1)N1C(=O)c2ccccc2C1=O (stereo unspecified) | 1.02 (active)
CCOC(=O)N1CCN(C(=O)CSc2nnc(-c3cccc(Cl)c3)o2)CC1 | 0.95 (active)
O=C(CCC(=O)NN=Cc1ccc(O)cc1)NN=Cc1ccc(O)cc1 | 1 (active)
COC(=O)C1=CN(C2CC2)C=C(C(=O)OC)C1c1ccccc1Cl | 1 (active)
O=C1NC(=O)[C@@H](c2cn3c4c(cccc24)CCC3)[C@@H]1c1c[nH]c2ccccc12 | 1.01 (active)
CC1=NN(c2ccc(S(N)(=O)=O)cc2)C(=O)C1=Cc1ccc(N(C)C)cc1 | 1 (active)
